The supplement of paper PMC7366291
Counter-ions that a name gives are not always drawn. ± gives the standard deviation or the standard deviation of the averaged measurements.

Legend:
Settings in all cases: 25 µM; exposure: 24-48 hpf
[1] = tested on: Danio rerio Tg(wt1b:EGFP) embryo, pronephros; assay: glomerular separation, fold change vs DMSO control; higher = glomeruli further apart (abnormal)
Procedure, shortened: (§1)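 Features are reported as fold changes against the mean of same-day DMSO-treated embryos. Before that, values more than 2 SD away from the feature mean were excluded. The embryos, dechorionated Tg(wt1b:EGFP) zebrafish, had been exposed from 24 to 48 hpf at 28.5°C to 25 μM compound in 0.5% DMSO in HEPES-buffered E3 with 0.003% PTU, and distances and angles came from 16 manually set points on maximum projections of dorsal pronephros images in Fiji.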

[2] = tested on: Danio rerio Tg(wt1b:EGFP) embryo, pronephros; assay: glomerular width (mean of left and right), fold change vs DMSO control; higher = wider glomerulus
Procedure, shortened: as §1

[3] = tested on: Danio rerio Tg(wt1b:EGFP) embryo, pronephros; assay: fraction of imaged embryos annotated as normal kidney; higher = less nephrotoxic; extreme values may be limits of the assay
Procedure, shortened: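 Dechorionated Tg(wt1b:EGFP) zebrafish embryos were exposed in 12-well plates to 25 μM compound in 0.5% DMSO, 5 mM HEPES-buffered E3 with 0.003% PTU, from 24 to 48 hpf at 28.5°C. Tricaine-anaesthetised larvae were oriented dorsally in agarose-filled 96-well plates, and pronephroi were imaged by widefield fluorescence (470 nm, 10 z-slices). Each embryo was manually annotated from maximum projections. The read-out is the fraction of embryos per treatment assigned to the normal-kidney category.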

[4] = tested on: Danio rerio Tg(wt1b:EGFP) embryo, pronephros; assay: pronephric angle neck segment to proximal convoluted tubule (mean of left and right), fold change vs DMSO control; higher = larger pronephric angle
Procedure, shortened: as §1

| Compound | glomerular separation [1] | glomerular width [2] | fraction of imaged embryos annotated as normal kidney [3] | pronephric angle neck segment [4] |
| --- | --- | --- | --- | --- |
| NC(=O)OCC(COC(N)=O)c1ccccc1 [Felbamate] | 0.918 ± 0.32 | 1.05 ± 0.031 | 0.833 | 1.01 ± 0.013 |
| CC(=O)[C@H]1CC[C@H]2[C@@H]3CC=C4C[C@@H](O)CC[C@]4(C)[C@H]3CC[C@]12C [Pregnenolone] | 1.31 ± 0.74 | 1.14 ± 0.018 | 0.583 | 0.999 ± 0.16 |
| O=P(O)(O)C(O)(Cc1cccnc1)P(=O)(O)O [Risedronic acid monohydrate] | 0.755 ± 0.35 | 1.04 ± 0.032 | 0.833 | 0.975 ± 0.027 |
| Cc1nnc(NS(=O)(=O)c2ccc(N)cc2)s1 [Sulfamethizole] | 0.838 ± 0.34 | 1.06 ± 0.087 | 0.667 | 1.06 ± 0.028 |
| COc1ccc(-c2cc(=S)ss2)cc1 [Anethole-trithione] | 1.04 ± 0.42 | 0.886 ± 0.027 | 0.909 | 1.04 ± 0.066 |
| Cc1ncc([N+](=O)[O-])n1CC(C)O (stereo not drawn) [Secnidazole] | 0.775 ± 0.29 | 0.9842 ± 0.0045 | 0.833 | 0.9777 ± 0.0024 |
| C[C@H](Cc1cc2c(c(C(N)=O)c1)N(CCCO)CC2)NCCOc1ccccc1OCC(F)(F)F [Silodosin] | 0.726 ± 0.14 | 0.985 ± 0.067 | 0.917 | 0.992 ± 0.028 |
| O=C1O[C@H]([C@@H](O)CO)C(O)=C1O [Ascorbic acid] | 1.08 ± 0.33 | 1.01 ± 0.09 | 0.75 | 1.03 ± 0.025 |
| O=C1c2c(O)cccc2Cc2cccc(O)c21 [Anthralin] | 0.949 ± 0.28 | 0.986 ± 0.02 | 0.909 | 1.06 ± 0.014 |
| CCCOc1ccc(C(=O)OCCN(CC)CC)cc1N [Proparacaine hydrochloride] | 0.768 ± 0.39 | 0.93 ± 0.052 | 0.833 | 0.998 ± 0.041 |
| Cc1cc(=O)n(-c2ccccc2)n1C [Antipyrine] | 1 ± 0.28 | 0.98 ± 0.024 | 0.667 | 1 ± 0.043 |
| CC=CC(=O)N(CC)c1ccccc1C [Crotamiton] | 0.867 ± 0.16 | 0.96 ± 0.038 | 1 | 1 ± 0.019 |
| CCOc1nc2cccc(C(=O)O)c2n1Cc1ccc(-c2ccccc2-c2nnn[nH]2)cc1 [Candesartan] | 0.996 ± 0.37 | 1.03 ± 0.023 | 0.917 | 1.01 ± 0.019 |
| COC(=O)Nc1nc2cc(Sc3ccccc3)ccc2[nH]1 [Fenbendazole] | 4 ± 2.6 | 0.568 ± 0.027 | 0 | 1.8 ± 0.13 |
| Clc1ccc(CO/N=C(\Cn2ccnc2)c2ccc(Cl)cc2Cl)c(Cl)c1 [Oxiconazole Nitrate] | 3.51 ± 1.1 | 0.623 ± 0.014 | 0 | 1.26 ± 0.03 |
| CC(C(=O)O)c1cccc(Oc2ccccc2)c1 (stereo not drawn) [Fenoprofen calcium salt dihydrate] | 3.89 ± 1.7 | 0.88 ± 0.059 | 0 | 1.55 ± 0.027 |
| CN(C)CCN1C(=O)c2ccccc2N(C)c2ccccc21 [Dibenzepine hydrochloride] | 1.21 ± 0.68 | 1.08 ± 0.047 | 0.75 | 0.967 ± 0.086 |
| CC(=O)O[C@H]1C(=O)[C@@]2(C)[C@H]([C@H](OC(=O)c3ccccc3)[C@]3(O)C[C@H](OC(=O)[C@H](O)[C@@H](NC(=O)c4ccccc4)c4ccccc4)C(C)=C1C3(C)C)[C@]1(OC(C)=O)CO[C@@H]1C[C@@H]2O [Paclitaxel] | 1.59 ± 0.55 | 1.06 ± 0.015 | 1 | 0.964 ± 0.021 |
| C[n+]1ccccc1/C=N/O [Pralidoxime chloride] | 0.691 ± 0.38 | 0.9582 ± 0.0035 | 0.833 | 1.039 ± 0.01 |
| COc1c(O[C@@H]2O[C@H](CO)[C@@H](O)[C@H](O)[C@H]2O)cc2c(c1OC)-c1ccc(SC)c(=O)cc1[C@@H](NC(C)=O)CC2 [Thiocolchicoside] | 1.03 ± 0.41 | 0.909 ± 0.018 | 0.833 | 0.932 ± 0.027 |
| CC1CC(OC(=O)C(O)c2ccccc2)CC(C)(C)N1C (stereo not drawn) [Eucatropine hydrochloride] | 0.748 ± 0.31 | 0.975 ± 0.042 | 0.917 | 0.9583 ± 0.0057 |
| Cc1cnc(NC(=O)C2=C(O)c3ccccc3S(=O)(=O)N2C)s1 [Meloxicam] | 6.33 ± 2.2 | 0.678 ± 0.021 | 0 | 1.76 ± 0.0091 |
| NNCCc1ccccc1 [Phenelzine sulfate] | 0.964 ± 0.27 | 1.04 ± 0.016 | 0.833 | 0.93 ± 0.067 |
| CC(COc1ccccc1)NC(C)C(O)c1ccc(O)cc1 (stereo not drawn) [Isoxsuprine hydrochloride] | 1.07 ± 0.26 | 1.08 ± 0.024 | 1 | 0.928 ± 0.029 |
| Cc1cc(C(C)(C)C)c(O)c(C)c1CC1=NCCN1 [Oxymetazoline hydrochloride] | 1.08 ± 0.39 | 1.03 ± 0.078 | 0.833 | 0.976 ± 0.042 |
| OCCOCCN1CCN(C(c2ccccc2)c2ccc(Cl)cc2)CC1 (stereo not drawn) [Hydroxyzine dihydrochloride] | 0.754 ± 0.2 | 1.02 ± 0.013 | 1 | 0.964 ± 0.048 |
| CCN(CC)CCN[C@@H](C(=O)OCCC(C)C)c1ccccc1 [Camylofine chlorhydrate] | 0.973 ± 0.34 | 1.02 ± 0.018 | 0.75 | 0.977 ± 0.015 |
